{"source": "PubChem BioAssay"}
{"assay": "probe aNOTCH2 binding on compound microarray – biochemical, small-molecule microarray, 635/667 nm fluorescence, primary screen (AID 1121);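 further: score merges feature fluorescence read at 667 nm with its signal to noise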", "conditions": "higher = more signal"}
{"smiles": "Cc1nc2cc(Br)ccc2c(=O)n1Cc1cccc(O)c1", "composite z-score": -0.12}
{"smiles": "C=C[C@@H](C)[C@H](O)c1ccc(OCCO)cc1", "composite z-score": -0.206}
{"smiles": "C=CCN1C(=O)[C@]2(O[C@H](CCO)[C@@H]([Si](C)(C)c3ccc(OC)cc3)[C@@H]2C)c2cc(NC(=O)c3ccc(OC)cc3)ccc21", "composite z-score": -0.108}
{"smiles": "CCOC(=O)C[C@H]1[C@H](OC(=O)c2cc3ccccc3oc2=O)[C@@H](NC(=O)c2ccc3ccccc3c2)c2cc(OCCCO)ccc2N1C(=O)Cc1ccc(OC)cc1", "composite z-score": -0.0131}
{"smiles": "COc1ccc(C#Cc2ccc3c(c2)[C@]2(C(=O)N3)[C@H](c3ccc(OCCO)cc3)N3[C@H](c4ccccc4)[C@H](c4ccccc4)OC(=O)[C@H]3[C@@H]2C(=O)N2CCc3cc(OC)c(OC)cc3C2)cc1", "composite z-score": -0.23}
{"smiles": "COC(=O)c1c2oc(c1C(=O)OC)C(=O)N1CCC[C@H]1Cn1nncc1CN(Cc1ccccc1)C(=O)N[C@H](CO)CC2", "composite z-score": -0.164}
{"smiles": "COC(=O)C(CC#Cc1ccc2c(c1)[C@]1(C(=O)N2)[C@H](c2ccc(O)cc2)N2[C@H](c3ccccc3)[C@H](c3ccccc3)OC(=O)[C@H]2[C@@H]1C(=O)N1CCCCCCC1)C(=O)OC", "composite z-score": -0.0586}
{"smiles": "C=C[C@H](C)[C@H](OC(=O)Nc1ccc(OC)cc1)c1ccc(OCCO)cc1", "composite z-score": -0.209}
{"smiles": "[N-]=[N+]=NC[C@H](Cc1ccccc1)NC(=O)c1ccccc1", "composite z-score": -0.0783}
{"smiles": "COc1ccc([Si](C)(C)[C@H]2[C@H](CC(=O)N3Cc4ccccc4C[C@H]3CO)O[C@@]3(C(=O)N(Cc4ccc(N5C(=O)c6cccc7cccc5c67)cc4)c4ccccc43)[C@@H]2C)cc1", "composite z-score": -0.207}
